Assay outcomes from PubChem BioAssay.
The full list was thinned out, with hits kept by preference.
SARS PLpro yeast: SARS-CoV PLP inhibition in yeast; S. cerevisiae expressing SARS-CoV PLpro, growth rescue; Potency, µM (doses to about 32.9 µM), without a hit: top-dose activity, positive = growth rescue, actives largely listed as activators; 330,000 compounds, 0.19% hits; AID 485353; calls by dose curve; further: potency means the concentration at half of the fitted maximal effect; 0% is about no effect; nearly all actives have a fitted effect of over 55% in size
AMA1-RON2 inh: disrupts binding of P. falciparum AMA1 to RON2 | AlphaScreen AMA1-biotinylated RON2 peptide binding | Potency, µM (series often up to 58.2 µM), for inactives: top-dose activity change, negative = inhibition, most hits filed as inhibitors | 360,000 compounds, 0.2% hits;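 further: potency means the concentration at half of the fitted maximal effect; 0% = vehicle wells and -100% = peptide control; nearly all actives have a fitted effect of over 45% in size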
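AMA1 (3D7) with his tag at 25 nM final met compounds first, then biotinylated RON2 peptide at 25 nM; detection used donor plus acceptor beads, 10 µg/mL apiece, read by AlphaScreen after 30 min at room temperature.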
AmpC no deterg: blocks E. coli AmpC beta-lactamase in detergent-free assay. P00811. AmpC nitrocefin hydrolysis, absorbance 480 nm, 0.0001% Triton. Potency, µM (doses to about 57.1 µM), for the others: at the top dose activity change, negative = inhibition, most hits filed as inhibitors. 330,000 compounds, 0.52% hits;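 further: potency means the concentration at half of the fitted maximal effect; plate controls were no compound for no effect and no enzyme for full effect; nearly all actives have a fitted effect of over 20% in size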
Target sequence (P00811 whole entry, looked up): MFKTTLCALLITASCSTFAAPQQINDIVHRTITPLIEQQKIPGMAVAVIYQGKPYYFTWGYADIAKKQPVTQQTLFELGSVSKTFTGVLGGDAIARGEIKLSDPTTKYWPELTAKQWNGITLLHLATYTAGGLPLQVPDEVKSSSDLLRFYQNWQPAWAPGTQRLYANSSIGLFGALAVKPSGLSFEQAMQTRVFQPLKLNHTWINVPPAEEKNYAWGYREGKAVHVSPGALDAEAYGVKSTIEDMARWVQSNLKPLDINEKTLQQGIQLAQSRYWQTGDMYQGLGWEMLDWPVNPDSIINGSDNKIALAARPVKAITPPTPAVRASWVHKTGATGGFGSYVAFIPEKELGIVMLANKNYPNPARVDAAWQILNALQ
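20 mM phosphate pH 7.0 + 0.01% (detergent screen) or 0.0001% Triton X-100; 5.3 nM AmpC reagent; cpd preinc 15 min RT; nitrocefin (800 uM stock) to start; A480 q20 s × 4 min; Activity was normalised to no-enzyme and no-compound control wells.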
CHX counter: counter-screen for Shiga toxin inhibitors: cycloheximide protein synthesis inhibition; max response, %; cell reporter, cycloheximide protein synthesis inhibition counterscreen; 300,000 compounds, 12% hits; AID 2314; in the data active means max response mostly above about 13%, no sharp cut-off; inactive means mostly below about 14%; further: read at 38.3 µM for the half of the compounds with a filed dose; 0% is about no effect
AmpC detergent: AmpC beta-lactamase inhibition with detergent present. P00811. AmpC hydrolysis of nitrocefin, absorbance 480 nm, 0.01% Triton. Potency, µM (series often up to 114 µM), inactives show at the top dose activity change, negative = inhibition, actives largely listed as inhibitors. 370,000 compounds, 0.041% hits;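 further: potency means the concentration at half of the fitted maximal effect; 0% = no-compound wells and -100% = no-enzyme wells; nearly all actives have a fitted effect of over 25% in size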
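AmpC (5.3 nM in the dispensed reagent) in 20 mM phosphate pH 7.0 with 0.01% (detergent screen) or 0.0001% Triton X-100 was preincubated with compounds for 15 min at room temperature. Nitrocefin was then added from an 800 uM solution, and hydrolysis was followed at 480 nm.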
Shiga toxin inh: blocks Shiga toxin action in Vero cells. AID 2315. Vero cells, Shiga toxin protein synthesis inhibition reporter. 290,000 compounds, 9.2% hits. inhibition, % at 38.7 µM; in the data active means inhibition mostly above about 28%, no sharp cut-off; inactive means mostly below about 43%; further: 0% is about no effect
* hit, by the source's call; [ ] = dose if it differs, or a comment. Unless noted, the call rests on the fitted dose curve; in most records, active means well fitted curve in the direction sought with a large enough effect; inconclusive means small, poorly fitted or top-dose-only effect, or another doubt; inactive means no such curve, though single readings can be large; an effect the other way counts as inactive or inconclusive.

How did Cc1noc(C)c1COc1ccccc1C(=O)N1CCN(S(=O)(=O)c2ccccc2C#N)CC1 do in these assays?
AMA1-RON2 inh: -7%

How did O=C(CN1c2ccccc2Sc2ccccc21)NNC(=S)Nc1ccc(Cl)cc1Cl do in these assays?
SARS PLpro yeast: 5%; AMA1-RON2 inh: 20%; AmpC no deterg: 16µM*; CHX counter: -4; AmpC detergent: -8%; Shiga toxin inh: 6

What do the screens show for `CN(CC(=O)Nc1ccccc1C(=O)NC1CC1)Cc1ccc(Cl)cc1`?
SARS PLpro yeast: 2%; AMA1-RON2 inh: 22%; AmpC no deterg: -12%; AmpC detergent: -15%

What do the screens show for `O=c1c2ccccc2sn1-c1cccc(Cl)c1`?
AMA1-RON2 inh: -11%

What do the screens show for `O=C(CCC1CCCN(C(=O)c2ccoc2)C1)NCc1ccc(F)c(F)c1` (stereo not given)?
SARS PLpro yeast: -1%; AMA1-RON2 inh: -2%; AmpC no deterg: -6%; CHX counter: 10; AmpC detergent: -11%; Shiga toxin inh: 22

Results for COc1ccc(CNC(=O)c2cc(-c3cccs3)on2)cc1 ?
SARS PLpro yeast: -6%; AMA1-RON2 inh: 7%; AmpC no deterg: -20%; CHX counter: 19*; AmpC detergent: -7%; Shiga toxin inh: 34

What do the screens show for `CSc1ccc(/C=C/C(=O)c2ccc(O)cc2)cc1`?
SARS PLpro yeast: -48%; AMA1-RON2 inh: -4%; AmpC no deterg: -27%; CHX counter: 44*; AmpC detergent: -5%; Shiga toxin inh: 91*

How did O=C(N/N=C\c1ccc(Cl)s1)c1ccc(Cn2cccn2)o1 do in these assays?
SARS PLpro yeast: 1%; AMA1-RON2 inh: 25%; AmpC no deterg: -18%; CHX counter: 8; AmpC detergent: -5%; Shiga toxin inh: -2

What do the screens show for `CNC(=S)N1N=C(c2ccc(C)cc2)CC1c1ccc(N(C)C)cc1` (stereo not given)?
SARS PLpro yeast: 0%; AMA1-RON2 inh: 28µM*; AmpC no deterg: 22%; CHX counter: 43*; AmpC detergent: 0%; Shiga toxin inh: 86

Results for Cc1cccc(C(=O)Nc2nnc(Cc3ccccc3)s2)c1 ?
SARS PLpro yeast: -7%; AMA1-RON2 inh: 2%; AmpC no deterg: 15%; CHX counter: 9.3*; AmpC detergent: -11%; Shiga toxin inh: 8

Results for COc1ccc(-c2cc(C(=O)N3CCN(Cc4ccccc4)CC3)no2)cc1OC ?
SARS PLpro yeast: -9%; AMA1-RON2 inh: -17%; AmpC no deterg: 165%; CHX counter: 1; AmpC detergent: -3%; Shiga toxin inh: 8

Results for CCCN(CCC)C1=CC(=[N+]2CCCC2)CC(C)(C)C1 ?
SARS PLpro yeast: -12%; AMA1-RON2 inh: 15%; AmpC no deterg: 1%; CHX counter: -2; AmpC detergent: -16%; Shiga toxin inh: -2

Results for COC(=O)CSc1nnc(-c2c[nH]c3ccccc23)o1 ?
SARS PLpro yeast: -11%; AMA1-RON2 inh: -1%; AmpC no deterg: -13%; CHX counter: -2; AmpC detergent: -18%

What do the screens show for `COc1ccc([N+](=O)[O-])cc1-c1[nH]c(-c2ccc(C(=O)O)cc2)nc1-c1ccccc1`?
SARS PLpro yeast: -9%; AMA1-RON2 inh: -6%; AmpC no deterg: -48%; CHX counter: 1; AmpC detergent: inconclusive; Shiga toxin inh: -9

How did Cc1cccc(S(=O)(=O)N(C)C[C@H]2OCc3cnnn3CCCC(=O)N([C@H](C)CO)C[C@H]2C)c1 do in these assays?
AMA1-RON2 inh: 3%

How did COc1ccc(/C=C2\N=C(C)OC2=O)cc1OC do in these assays?
SARS PLpro yeast: 1%; AMA1-RON2 inh: -8%; AmpC no deterg: -21%; CHX counter: -4; AmpC detergent: 35µM*; Shiga toxin inh: -8

What do the screens show for `O=C(NCc1cccc(Cl)c1)c1ccc2nc(N3CCOCC3)sc2c1`?
SARS PLpro yeast: -6%; AMA1-RON2 inh: -5%; AmpC no deterg: 105%; CHX counter: 14; AmpC detergent: -11%; Shiga toxin inh: 10

What do the screens show for `O=c1[nH]c2ccccc2nc1-c1ccccc1`?
SARS PLpro yeast: 0%; AMA1-RON2 inh: 8%; AmpC no deterg: -24%; CHX counter: 26*; AmpC detergent: 7%; Shiga toxin inh: 50*
